Bioassay records (PubChem)
This is a sample that favours compounds with a hit; in the whole collection about 4% have one here.
aDG glyco act: increases alpha dystroglycan glycosylation | activation, % at 10 µM | actives 0.22% (n = 360,000) | AID 624168 | Pro5-aDG cells, alpha-DG glycosylation AlphaScreen (IIH6); 0% Pro5, 100% B10-LARGE cell signal;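 active means activation of at least 8% versus controls, or a plate z-score of at least 8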;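 further: Pro5 are CHO cells carrying HIG-tagged alpha-DG that lacks glycosylation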
ADAM17 inh: ADAM17 inhibition, QFRET primary screen. recombinant ADAM17, EDANS/DABCYL FRET peptide cleavage. inhibition, % at 6.95 µM. AID 720648. actives 0.83% (n = 370,000). P78536;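 active means inhibition above the mean of compounds lying between control limits plus 3 SD, set per campaign, cut at about 8.5% in these data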
ADAM10 inh: ADAM10 inhibition, QFRET primary screen; inhibition, % at 7 µM; O14672; actives 0.62% (n = 370,000); AID 720582; recombinant ADAM10, EDANS/DABCYL FRET peptide cleavage, 3 h;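 active means inhibition above a per-campaign cutoff equal to the mean of compounds falling between control-based bounds plus 3 SD, cut at about 20% in these data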
NR3A LBD binder: modulators (binders) of human NR3A ligand-binding domain; NR3A LBD differential scanning fluorimetry, Tm shift; 0% = protein alone, 100% = glycine-bound protein; Tm shift relative to glycine control, % at 25 µM; actives 2.5% (n = 340,000);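 active means melting temperature shift of at least 10% of the positive control shift, at one fixed dose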
FAS TE block: inhibitors of human fatty acid synthase thioesterase domain. P49327. recombinant FAS-TE, OMFH fluorogenic substrate, fluorescence endpoint. inhibition, % at 15 µM. actives 0.67% (n = 360,000). AID 602261;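 active means compounds whose normalised, plate-corrected inhibition of enzyme fluorescence in the single-dose primary screen is 50% or more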
ADAM10 confirm: confirmation of inhibitors of human ADAM10; shares compounds with ADAM10 inh; ADAM10 QFRET peptide cleavage, EDANS fluorescence; inhibition, % at 6.95 µM; actives 1% (n = 2,100); AID 743208;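 active means inhibition above about 20% chosen separately for each screening run, limit read from the data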
ADAM17 ctr: counter-screen for ADAM10 exosite inhibitors: inhibitors of human ADAM17; ADAM17 QFRET peptide cleavage, EDANS fluorescence; shares compounds with ADAM10 inh; inhibition, % at 6.95 µM; actives 0.5% (n = 2,100);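 active means mean triplicate inhibition above the solvent-only control wells' mean plus 3 SD, cut at about 12% in these data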
ADAM10 ctr: counter-screen for ADAM17 exosite inhibitors: inhibitors of human ADAM10 | shares compounds with ADAM17 inh | recombinant ADAM10, EDANS/DABCYL FRET peptide cleavage, 3 h | inhibition, % at 6.95 µM | actives 47% (n = 2,900) | AID 743256;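 active means mean inhibition over the triplicate runs exceeds the activity threshold set in the earlier primary screen, cut at about 20% in these data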
ADAM17 confirm: confirmation of inhibitors of human ADAM17 | shares compounds with ADAM17 inh | recombinant ADAM17, EDANS/DABCYL QFRET peptide cleavage | inhibition, % at 6.95 µM | actives 65% (n = 2,900);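 active means mean inhibition across replicates above the hit cutoff set in the primary screen, cut at about 8.5% in these data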
Of the large screens only hits and unclear results are named; the others gave an inactive call (follow-up assays come after a bar, where shown).

Cc1cc(C)c2c(N)c(C(=O)Nc3ncc(C)s3)sc2n1	none
COc1cc(F)ccc1Oc1cccc2c1S(=O)(=O)N(C1CC1)C[C@@H](COCc1ccccc1)O2	ADAM17 inh 10.6, ADAM10 inh 28.7 (no result: aDG glyco act, NR3A LBD binder, FAS TE block) | ADAM10 confirm inactive | ADAM17 ctr inactive | ADAM10 ctr 27.1 | ADAM17 confirm 17.4
Cc1ccccc1NS(=O)(=O)c1cc(C(=O)Nc2cccc([N+](=O)[O-])c2)ccc1C	ADAM17 inh 10.7, ADAM10 inh 27.0, NR3A LBD binder 24.2 | ADAM10 confirm inactive | ADAM17 ctr inactive | ADAM10 ctr 35.7 | ADAM17 confirm 22.0
Cc1cc(C(=O)N2CCCC2(C)C(=O)NCC(C)C)nn1C(C)(C)C (stereo not given)	none (no result: NR3A LBD binder)
COc1ccc(Cl)cc1-c1cc(C(=O)NCc2ccco2)[nH]n1	none (no result: NR3A LBD binder)
Cc1ccc(C(=O)Nc2ccccc2-c2ccccc2)cc1S(=O)(=O)Nc1cccc(C)c1C	ADAM17 inh 12.2, ADAM10 inh 29.2 | ADAM10 confirm inactive | ADAM17 ctr inactive | ADAM10 ctr 39.6 | ADAM17 confirm 19.2
Cc1ccc(C(=O)NCCSc2ccc(Cl)cc2)cc1S(=O)(=O)Nc1ccccc1	ADAM17 inh 11.0, ADAM10 inh 25.2, NR3A LBD binder 21.6 | ADAM10 confirm inactive | ADAM17 ctr inactive | ADAM10 ctr 27.0 | ADAM17 confirm 15.7
O=C(Nc1cccc(S(=O)(=O)Nc2ccc(Cl)cc2)c1)c1cc2c(s1)CCCC2	ADAM17 inh 15, ADAM10 inh 27, NR3A LBD binder 32 | ADAM10 confirm inactive | ADAM17 ctr inactive | ADAM10 ctr 45 | ADAM17 confirm 27
Cc1ccc(OCC(=O)N/N=C2/SCC(=O)N2Cc2ccco2)cc1	none
Cc1ccc(Nc2nc(N)nc(CSc3nc4ccccc4s3)n2)cc1	ADAM17 inh 12.9, ADAM10 inh 28.9, NR3A LBD binder 17.0 | ADAM10 confirm inactive | ADAM17 ctr inactive | ADAM10 ctr 42.8 | ADAM17 confirm 25.2
Cc1ccc(NC(=O)c2cc3c(s2)CCCC3)cc1S(=O)(=O)Nc1ccccc1Cl	ADAM17 inh 16, ADAM10 inh 25, NR3A LBD binder 18 | ADAM10 confirm 52 | ADAM17 ctr 15 | ADAM10 ctr 22 | ADAM17 confirm 15
Cc1ccccc1N=C1NC(=O)/C(=C/c2cccn2C)S1	ADAM17 inh 9.9, ADAM10 inh 27.4 | ADAM10 confirm inactive | ADAM17 ctr inactive | ADAM10 ctr inactive | ADAM17 confirm 12.6
CCCCC[C@H](C)N1C[C@@H](COCc2ccccc2)Oc2cc(N3CCC[C@H]3C(N)=O)ccc2S1(=O)=O	ADAM17 inh 11.3, ADAM10 inh 22.5 (no result: NR3A LBD binder) | ADAM10 confirm inactive | ADAM17 ctr inactive | ADAM10 ctr 38.5 | ADAM17 confirm 23.0
C[C@@H]1CN([C@H](C)CO)C(=O)c2c(c3ccccc3n2C)-c2ccccc2CO[C@@H]1CN(C)C(=O)Nc1ccc2c(c1)OCO2	ADAM17 inh 14, ADAM10 inh 22 (no result: NR3A LBD binder) | ADAM10 confirm inactive | ADAM17 ctr inactive | ADAM10 ctr 20 | ADAM17 confirm 9.5
CCN1C(=O)C(CC(=O)Nc2ccccc2Cl)N(NC(=O)c2cccc(F)c2)C1=S (stereo not given)	none
Cc1ccc(S(=O)(=O)Nc2ccc(-c3nnc(SCc4ccccc4Cl)o3)cc2)cc1	ADAM17 inh 9.6, ADAM10 inh 23, NR3A LBD binder 26 | ADAM10 confirm inactive | ADAM17 ctr inactive | ADAM10 ctr 34 | ADAM17 confirm 17
